According to publication PMC5540273 (PLoS ONE, 2017):

Key:
Conditions in all cases: concentration: 1 μM,replicates: in singlicate; n = 1
AAK1 = test system: AAK1
ABL1-nonphosphorylated = test system: ABL1-nonphosphorylated
ABL1-phosphorylated = test system: ABL1-phosphorylated
ABL2 = test system: ABL2
ACVR1B = test system: ACVR1B
ACVR1 = test system: ACVR1
ACVR2A = test system: ACVR2A
ACVR2B = test system: ACVR2B
ACVRL1 = test system: ACVRL1
ADCK3 = test system: T1, ADCK3
T1 construct: gene CABC1

ADCK4 = test system: ADCK4
AKT1 = test system: AKT1
AKT2 = test system: AKT2
AKT3 = test system: AKT3
ALK = test system: ALK
AMPK-alpha1 = test system: T2, AMPK-alpha1
T2 construct: gene PRKAA1

AMPK-alpha2 = test system: T3, AMPK-alpha2
T3 construct: gene PRKAA2

ANKK1 = test system: ANKK1
ARK5 = test system: T4, ARK5
T4 construct: gene NUAK1

ASK1 = test system: T5, ASK1
T5 construct: gene MAP3K5
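Further: KINOMEscan kinase panel screen.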

SMILES	%Inh (AAK1) [%]	%Inh (ABL1-nonphosphorylated) [%]	%Inh (ABL1-phosphorylated) [%]	%Inh (ABL2) [%]	%Inh (ACVR1B) [%]	%Inh (ACVR1) [%]	%Inh (ACVR2A) [%]	%Inh (ACVR2B) [%]	%Inh (ACVRL1) [%]	%Inh (ADCK3) [%]	%Inh (ADCK4) [%]	%Inh (AKT1) [%]	%Inh (AKT2) [%]	%Inh (AKT3) [%]	%Inh (ALK) [%]	%Inh (AMPK-alpha1) [%]	%Inh (AMPK-alpha2) [%]	%Inh (ANKK1) [%]	%Inh (ARK5) [%]	%Inh (ASK1) [%]
FC(F)(F)c1cc(Br)cc(Nc2nccc(-c3cnn4ncccc34)n2)c1 [GW810578]	32	0	0	0	6	15	13	2	25	10	27	6	6	20	0	24	16	27	40	0
Cc1cccc2c(-c3ccncc3)c(-c3ccc(F)cc3)nn12.Cl [GW461487]	14	0	0	5	18	9	0	11	0	18	28	0	2	0	7	17	0	24	11	1
COc1cc2nccc(Nc3ccc(Oc4ccccc4)cc3)c2cc1OC.Cl [GI261656]	6	89	14	16	0	0	0	0	0	5	40	0	0	0	4	0	0	0	7	0
Cl.c1ccc(Oc2ccc(Nc3ccnc4cc(-c5ccc(CN6CCNCC6)o5)ccc34)cc2)nc1 [GW567142]	2	99.7	84	42	0	0	0	41	0	0	18	0	0	0	15	0	0	0	12	0
Nc1nccc(-c2ccc3c(N)n[nH]c3c2)n1 [GSK1034945]	65	0	0	9	0	0	0	44	0	1	33	0	10	0	20	0	0	31	0	0
Cc1ccn2nc(-c3ccc(F)cc3)c(-c3ccncc3)c2c1.Cl [GW457859]	0	0	0	0	0	9	0	32	0	17	59	0	0	0	1	5	0	5	5	0
Cn1ccc2ncnc(Oc3ccc(NC(=O)Nc4ccnc(C(F)(F)F)c4)c(Cl)c3)c21	18	68	10	5	0	11	4	13	63	0	4	7	0	0	0	0	0	0	2	0
C[C@@H]1CNc2c(sc3ccc4nc(-c5ccncc5)ccc4c23)C(=O)N1	49	38	11	0	0	0	1	30	10	0	0	0	18	22	33	20	0	0	0	90
Cn1ccc2ncnc(Oc3ccc(NC(=O)Nc4cc(C(C)(C)C)on4)c(Cl)c3)c21	18	94.8	51	46	15	0	12	12	0	0	19	18	0	0	38	0	21	10	4	11
Cn1ccc2ncnc(Oc3ccc(NC(=O)Nc4cnn(C(C)(C)C)c4)c(Cl)c3)c21	3	87	39	11	2	0	0	0	17	0	0	0	8	13	0	19	20	0	19	2
